Sampled rows, rich in hits. Any-hit rate of the full collection: about 4.6%.
D1 potentiator = Potentiators of Human D1 Dopamine Receptor: qHTS; HEK293 TREx D1 cells, calcium flux, dopamine EC20 potentiation; potentiation, % at 10 µM; actives 0.036% (n = 360,000); in the data active means potentiation above about 30%; further: 0% is about no effect
TRHR enhancer = qHTS for Small Molecule Agonists and Allosteric Enhancers of Human TRH Receptor: Primary Screen for Enhancers. Thyrotropin-releasing hormone receptor (Homo sapiens), P34981. TRHR cells, fluo-8 calcium fluorescence, EC20 TRH enhancement. enhancement, % at 2 µM. actives 0.66% (n = 360,000). AID 493056, 2011; in the data active means enhancement above about 30%; further: 0% is about no effect
Target sequence (P34981 whole entry, looked up): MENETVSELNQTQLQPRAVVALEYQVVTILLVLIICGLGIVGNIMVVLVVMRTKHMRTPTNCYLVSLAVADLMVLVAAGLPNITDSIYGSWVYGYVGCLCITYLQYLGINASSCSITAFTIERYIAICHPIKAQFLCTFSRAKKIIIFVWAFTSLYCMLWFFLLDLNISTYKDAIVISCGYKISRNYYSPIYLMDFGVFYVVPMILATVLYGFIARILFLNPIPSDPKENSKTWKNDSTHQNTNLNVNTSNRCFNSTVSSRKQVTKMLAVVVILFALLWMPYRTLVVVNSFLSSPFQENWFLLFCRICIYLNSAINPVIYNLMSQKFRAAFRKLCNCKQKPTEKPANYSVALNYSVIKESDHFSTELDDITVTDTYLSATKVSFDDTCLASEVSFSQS
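Enhancer read-out: after compound pinning and an initial kinetic agonist-mode read, an EC20 of TRH (10 nM final) was injected and fluo-8 calcium signal (Ex 480/Em 530) followed at 1 s/cycle for 100 cycles in TRHR-expressing cells.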
D1 antagonist = Antagonist of Human D 1 Dopamine Receptor: qHTS. D(1A) dopamine receptor (Homo sapiens), P21728. HEK293 TREx D1 cells, calcium flux, dopamine EC80; active compounds read low. activity change, negative = inhibition, % at 10 µM. actives 3.2% (n = 360,000). AID 504652, 2011; in the data active means activity change below about -30%; further: on the % scale 0 is the no-effect control and ±100 the full control effect
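Tetracycline-induced HEK293 Trex D1 cells, force-coupled to calcium, dye-loaded; compounds added and read 180 s, then EC80 dopamine added and calcium flux tracked kinetically another 180 s.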
TRHR agonist = qHTS for Small Molecule Agonists and Allosteric Enhancers of Human TRH Receptor: Primary Screen for Agonists | Thyrotropin-releasing hormone receptor (Homo sapiens), P34981 | activation, % at 2 µM | actives 0.18% (n = 360,000) | TRHR cells, calcium flux fluo-8, FDSS agonist mode; further: 0% is about no effect
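Read-out: compound-evoked intracellular calcium rise in TRHR cells, fluo-8 dye, kinetic FDSS fluorescence at 1 s/cycle following a 10-cycle baseline. Cells cultured overnight before dye loading (30 min–1.5 h, RT).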
D1 ag = Allosteric Agonists of the Human D1 Dopamine Receptor: qHTS | D(1A) dopamine receptor (Homo sapiens), P21728 | HEK293 T-REx D1 cells, calcium flux, agonist mode | activation, % at 2 µM | actives 1% (n = 360,000); further: 0% is about no effect
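Agonism was scored from calcium flux recorded over 180 s (1 read/s) after pintool compound addition, following a 10-cycle baseline. Cells were inducible force-coupled HEK293 TREx D1, plated overnight at 30 C and loaded with no-wash calcium dye.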
Numbers without * were called inactive; nt = no result shown; ! = not active in a repeat. Unless noted, no stated cut-off is given here; in the data, active means activation above about 30%; inactive means the rest.

SMILES | D1 potentiator | TRHR enhancer | D1 antagonist | TRHR agonist | D1 ag
CCn1c(N2CCN(CC(=O)c3ccc(OC)cc3)CC2)nc2ccccc21 | -3 | 2 | -50* | 0 | -1
CCCC(=O)N(c1ccc2oc(C)c(C(C)=O)c2c1)S(=O)(=O)c1ccc(C)cc1 | -5 | 0 | 3 | 0 | 1
O=C(Nc1ccc(OC(F)(F)F)cc1)C1CC(c2ccc(F)cc2)=NO1 (stereo not given) | -3 | -5 | -35* | 0 | 8
Cc1ccc(C)c(S(=O)(=O)N2CCN(C(=O)c3ccc(OCc4c(C)noc4C)cc3)CC2)c1 | -1 | 11 | -31* | 0 | 10
Cc1ccc(S(=O)(=O)NCCSc2nnnn2-c2cc(C)ccc2C)cc1 | -1 | 8 | -40* | 1 | 10
Cc1cc(C)nc(N(C#N)Cc2cccc([N+](=O)[O-])c2)n1 | 3 | -3 | 4 | 1 | 1
Cc1ccc(CNC(=O)c2ccc(CSCc3ccc(Cl)cc3)o2)cc1 | -2 | 8 | -13 | 2 | 19
C[C@@H](C(=O)NCc1ccccn1)[C@@H]1C[C@@]1(C)[C@@H](NC(=O)OCc1ccccc1)c1ccccc1 | 2 | -5 | -31* | -1 | -2
Cc1ccc(NS(=O)(=O)c2ccc(-c3cnc(C4CC4)o3)cc2)cc1 | -3 | -2 | -18 | 1 | 8
COc1cccc(/C=C/C(=O)c2ccc(NS(=O)(=O)c3ccc(C)cc3)cc2)c1 | -4 | 5 | -60* | 0 | 3
OCC1(CC2CCCCO2)CCN(Cc2cccc(O)c2)CC1 (stereo not given) | -2 | -3 | 6 | 1 | 1
Cc1c(Nc2ncnc3nc[nH]c23)c(=O)n(-c2ccccc2)n1C | 1 | 8 | 17 | 0 | 2
O=C1c2ccccc2C(O)(Cc2ccccc2)N1CCCN1CCOCC1 (stereo not given) | -2 | -7 | -77* | -1 | 2
CCOc1ccc(-n2c(SCC(N)=O)nc3sc4c(c3c2=O)CCN(C)C4)cc1 | 2 | 18 | -1 | 0 | 1
COc1ccccc1CN(C)CC(=O)Nc1cccc2ccccc12 | 9 | 5 | 7 | -1 | -3
COc1cc(OC)cc(C(=O)NC2CC3CCC(C2)N3Cc2ccco2)c1 (stereo not given) | -11 | -3 | -35* | 0 | 0
COc1ccc(Nc2nc(C#N)nc(NC3CCCC3)n2)cc1 | -1 | -1 | -36* | -3 | 0
CCN(CC)c1ccc2c(O)cc(=O)oc2c1 | -2 | 0 | -8 | 0 | 1
O=C(CN1C(=O)S/C(=C\c2ccccn2)C1=O)Nc1ccccc1 | -4 | 0 | -2 | 0 | 2
CCCN(C(=O)CSc1nc2cc(S(=O)(=O)N(CC)CC)ccc2o1)C1CCS(=O)(=O)C1 (stereo not given) | 1 | 10 | -6 | 0 | 1
COc1ccc(OC)c(CN2CCC(CNC(=O)Nc3cccc(Cl)c3)CC2)c1 | -3 | 3 | -8 | -1 | 26
O=C(COC(=O)Cc1ccc(Cl)cc1)NCc1ccc2c(c1)OCO2 | -7 | -12 | -4 | 0 | 10
COc1ccc(-c2cc3onc(-c4c(Cl)cccc4Cl)c3c(=O)n2C)cc1 | -6 | 0 | -33* | 0 | 7
N/C(=N\N=C/c1ccc(Br)cc1)N/N=C\c1ccc(Br)cc1 | -2 | 4 | 10 | 0 | 1
CNc1cnn(-c2ccccc2)c(=O)c1Cl | -1 | 1 | -71* | 0 | 2
SMILES | D1 potentiator | TRHR enhancer | D1 antagonist | TRHR agonist | D1 ag
CC(=O)c1ccc(OCCCC(=O)NCCc2ccc(C(F)(F)F)cc2)cc1 | -3 | -5 | -7 | -1 | 9
COC(=O)/C(N=Nc1c(C)n(C)n(-c2ccccc2)c1=O)=C(\C)O | 1 | 33* | -9 | 0 | 1
C=CCN1C(=O)/C(=C/C=C2/N(CC)c3ccc(S(=O)(=O)N(C)C)cc3N2CC)SC1=S | -3 | 9 | 8 | 45* | 118*
CCNC(=S)NNc1nc(N2CCOCC2)nc(N2CCOCC2)n1 | 1 | 3 | 10 | 1 | 3
CCN(CC)Cc1c(-c2ccccc2)[nH]c2ccc(C)cc2c1=O | -13 | 10 | -48* | 0 | 0
CC(Oc1ccc(-c2ccccc2)cc1)C(=O)N1CCOCC1 (stereo not given) | 1 | 0 | -4 | 0 | -1
O=C(Cc1ccccc1)N1CCc2ccccc21 | 5 | 1 | -2 | -1 | 2
CCOc1ccc(C(=O)CCC(=O)Nc2ccc(C)c(S(=O)(=O)N3CCCCC3)c2)cc1 | -3 | 14 | 2 | -1 | 3
O=C(O)/C=C/C(=O)NNC(=O)c1ccccc1Br | -9 | -3 | -41* | 0 | -1
O=C(NCCN1CCCC1)c1ccc(Br)cc1 | 31* | 9 | 5 | 0 | 1
CCOC(=O)C1CCN(C(=O)CCNS(=O)(=O)c2ccc(C)cc2)CC1 | -4 | 5 | -21 | -3 | 1
CC(C)C(c1nnnn1C1CCCCC1)N1CCc2ccccc2C1 (stereo not given) | 6 | 6 | -9 | 0 | 0
O=C(O)CCN1C(=O)/C(=C/c2ccc(-c3nc4ccccc4s3)o2)SC1=S | 5 | 7 | 98 | 1 | 28
Cn1c(=O)c2cc(S(=O)(=O)N3CCOCC3)ccc2n(C)c1=O | 5 | 14 | -31* | -1 | -1
COc1ccc(NC(=O)C2CCCN(S(=O)(=O)c3c(C)[nH]c(=O)[nH]c3=O)C2)cc1 (stereo not given) | -4 | -4 | -31*! | 1 | 0
c1ccc2c(c1)CN1CCCC1=N2 | -6 | 8 | -11 | 0 | 1
Cc1ccc(NC(=O)C2=C(O)CCn3c2nc2ccccc23)cc1 | -4 | -7 | -5 | 0 | 6
O=C(COC(=O)C1CCN(S(=O)(=O)c2cc([N+](=O)[O-])ccc2Cl)CC1)Nc1ncc(Cl)cc1Cl | 2 | 17 | -34* | -1 | 0
CCOc1ccccc1C(=O)OCC(=O)Nc1nnc(-c2ccccc2)o1 | -1 | 1 | 6 | 0 | 2
CC(C)CN(CC(C)C)S(=O)(=O)N1CCC(C(=O)NCc2cccnc2)CC1 | 4 | 7 | 21 | -2 | 2
CCOC(=O)C1CCN(CC(=O)N2CCc3ccccc32)CC1 | -10 | -4 | 0 | 0 | 5
CC(=O)Nc1cccc(-c2nnc(-c3ccc(C)cc3)o2)c1 | 1 | 5 | 27 | 1 | 3
